Some test systems named below: SK-MEL-2 melanoma; EKVX NSCLC; SN12C renal; UO-31 renal; TK-10 renal; ACHN renal; CAKI-1 renal; A498 renal; CCRF-CEM leukemia; MOLT-4 leukemia; RPMI-8226 leukemia; OVCAR-8 ovarian; OVCAR-5 ovarian; OVCAR-4 ovarian; SK-OV-3 ovarian; IGROV1 ovarian; OVCAR-3 ovarian; HS 578T breast; NCI/ADR-RES ovarian.
What all share (assay): NCI-60 one-dose screen, 48 h (100 = growth as untreated, 0 = no growth, -100 = all killed)
Common to all, as to settings: 10 µM unless noted

Molecules are shown by their SMILES. This is part of a sample that, as a whole, favours compounds with a hit. Of some 83,000 tested, about 20% had one in any assay.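 The endpoint reported here, percent growth, reads 100 for growth as untreated, 0 for no net growth and -100 for all cells dead.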 A number with no mark means an inactive call. Active and inactive are the calls of the source. How the source made its calls: active means growth percent below 10; inactive means the rest.

In the case of `CC(=O)c1nc(Nc2ccc(C)cc2)sc1C`, the growth was 102% in the assay on SK-MEL-2 melanoma; 74.4% with EKVX NSCLC; 102% with SN12C renal; 81.6% with UO-31 renal; 120% with TK-10 renal; 102% in the assay with ACHN renal. Besides, the growth is 87.9% with CAKI-1 renal; 66.2% in the assay with A498 renal; 95.6% in the assay with CCRF-CEM leukemia; 96.1% in the assay on MOLT-4 leukemia; 96.2% in the assay with RPMI-8226 leukemia; 95% in the assay on OVCAR-8 ovarian. Besides, the growth is 97% in the assay on OVCAR-5 ovarian; 110% with OVCAR-4 ovarian; 97.8% in the assay on SK-OV-3 ovarian; 86.9% in the assay with IGROV1 ovarian; 97.5% in the assay on OVCAR-3 ovarian; 90.1% in the assay with HS 578T breast. The growth with NCI/ADR-RES ovarian is 99.4%.
For the compound `COc1cccc(/C=C/C(=O)c2c(C)nc3ccccc3c2/C=C/c2ccc(C)cc2)c1OC`, the growth is 77.2% in the assay on SK-MEL-2 melanoma; 80.8% in the assay on EKVX NSCLC; 52.1% with SN12C renal; 54.3% with UO-31 renal; 118% with TK-10 renal; 52.9% in the assay on ACHN renal. The growth in the assay on CAKI-1 renal is 57%; in the assay with A498 renal, 73.8%; with CCRF-CEM leukemia, 16.6%; in the assay with MOLT-4 leukemia, 11.3%; in the assay with RPMI-8226 leukemia, 8.55% (active); with OVCAR-8 ovarian it was 49.6%. Also, the growth in the assay on OVCAR-5 ovarian is 67.5%; in the assay with OVCAR-4 ovarian it was 56.6%; with SK-OV-3 ovarian, 84.8%; in the assay on IGROV1 ovarian it was 36.4%; with OVCAR-3 ovarian it was 52.4%; in the assay on HS 578T breast, 68.3%. Further, the growth in the assay with NCI/ADR-RES ovarian was 40.6%.
Consider `COc1ccccc1N1C(=O)/C(=C/C2=Cc3ccccc3OC2)SC1=S`, for which the growth was 110% in the assay on SK-MEL-2 melanoma; 95.3% in the assay with EKVX NSCLC; 97.4% in the assay with SN12C renal; 88.3% in the assay on UO-31 renal; 84.3% with TK-10 renal; 96.9% in the assay with ACHN renal. For the same compound, the growth in the assay on CAKI-1 renal was 85.2%; in the assay on A498 renal, 40.7%; in the assay on CCRF-CEM leukemia, 90.5%; with MOLT-4 leukemia it was 94.6%; in the assay on RPMI-8226 leukemia, 91.4%; in the assay on OVCAR-8 ovarian, 102%. The growth with OVCAR-5 ovarian was 99.2%; with OVCAR-4 ovarian, 83.2%; with SK-OV-3 ovarian, 95.2%; in the assay with IGROV1 ovarian, 97.2%; with OVCAR-3 ovarian, 101%; with HS 578T breast, 94.6%. The growth in the assay on NCI/ADR-RES ovarian is 109%.
As to `c1csc(-c2c3ccc(=[N+]4CCCCC4)cc-3oc3cc(N4CCCCC4)ccc23)c1`, the growth with SK-MEL-2 melanoma is -68.5% (active); with EKVX NSCLC it was -51.8% (active); with SN12C renal it was -65.1% (active); with UO-31 renal, -82.3% (active); in the assay on TK-10 renal, -92.5% (active); in the assay on ACHN renal it was -94.4% (active). For the same compound, the growth in the assay with CAKI-1 renal is -70.3% (active); with A498 renal it was -96.4% (active); in the assay with CCRF-CEM leukemia, -19.7% (active); in the assay on MOLT-4 leukemia it was -28.7% (active); in the assay on RPMI-8226 leukemia, -39.1% (active); in the assay on OVCAR-8 ovarian it was -33.5% (active). Besides, the growth is -83.1% (active) in the assay on OVCAR-5 ovarian; -54.3% (active) in the assay with OVCAR-4 ovarian; -89% (active) in the assay with SK-OV-3 ovarian; -67.1% (active) in the assay on IGROV1 ovarian; -96.9% (active) with OVCAR-3 ovarian; -20.7% (active) with HS 578T breast. Moreover, in the assay with NCI/ADR-RES ovarian, the growth was -38.9% (active).
`O=C1/C(=C\c2cccnc2)SC(=S)N1CCc1ccc(O)cc1`: the growth was 66.5% in the assay on SK-MEL-2 melanoma; 64.7% in the assay with EKVX NSCLC; 18.4% with SN12C renal; 37.4% with UO-31 renal; 38.5% with TK-10 renal; 29.4% in the assay on ACHN renal. Moreover, the growth with CAKI-1 renal was 30.5%; with A498 renal, 85.1%; in the assay on CCRF-CEM leukemia, 23.9%; in the assay with MOLT-4 leukemia it was 68.6%; with RPMI-8226 leukemia, 16.7%; in the assay with OVCAR-8 ovarian it was 62.6%. Further, the growth in the assay with OVCAR-5 ovarian was 58.8%; in the assay on OVCAR-4 ovarian, 64%; in the assay on SK-OV-3 ovarian, 96.4%; with IGROV1 ovarian, 62.9%; with OVCAR-3 ovarian it was 35.7%; with HS 578T breast, 74.7%. Further, the growth in the assay on NCI/ADR-RES ovarian is 47.9%.
For `N=C1CCC(=N)c2c1c(O)c1ccccc1c2O`, the growth in the assay on SK-MEL-2 melanoma was 117%; in the assay on EKVX NSCLC, 82.1%; with SN12C renal, 105%; with UO-31 renal, 101%; in the assay with TK-10 renal it was 127%; with ACHN renal it was 87%. Moreover, the growth in the assay on CAKI-1 renal is 56%; in the assay with A498 renal, 100%; with CCRF-CEM leukemia it was 98.4%; in the assay with MOLT-4 leukemia, 81.1%; with RPMI-8226 leukemia, 80.2%; in the assay on OVCAR-8 ovarian, 109%. Moreover, the growth is 124% in the assay with OVCAR-5 ovarian; 95.2% in the assay with OVCAR-4 ovarian; 84.7% in the assay on SK-OV-3 ovarian; 80.1% in the assay with IGROV1 ovarian; 73.1% in the assay with OVCAR-3 ovarian; 82.8% with HS 578T breast. Also, the growth in the assay with NCI/ADR-RES ovarian is 119%.
As for `C=CCSc1nc2ccccc2cc1/C=N/O`, the growth in the assay on SK-MEL-2 melanoma was 84.4%; in the assay with EKVX NSCLC it was 76.6%; with SN12C renal, 89.5%; in the assay with UO-31 renal it was 58.9%; in the assay on TK-10 renal, 108%; in the assay with ACHN renal, 87.6%. The growth was 75.1% in the assay with CAKI-1 renal; 98% with A498 renal; 95.5% with CCRF-CEM leukemia; 86.7% with MOLT-4 leukemia; 86.7% in the assay with RPMI-8226 leukemia; 89.6% in the assay with OVCAR-8 ovarian. The growth was 78.6% in the assay on OVCAR-5 ovarian; 107% with OVCAR-4 ovarian; 68.2% with SK-OV-3 ovarian; 74.1% in the assay on IGROV1 ovarian; 92.1% with OVCAR-3 ovarian; 72.2% in the assay on HS 578T breast. The growth in the assay on NCI/ADR-RES ovarian is 97.2%.
With `COc1ccc(N=Nc2ccc(O)c(=O)cc2)cc1`, the growth in the assay on SK-MEL-2 melanoma was 19.7%; in the assay with EKVX NSCLC, 4.69% (active); with SN12C renal, 6.7% (active); with UO-31 renal, 1.08% (active); in the assay with TK-10 renal it was 44.3%; in the assay on ACHN renal it was 4.83% (active). For the same compound, the growth was 11.1% with CAKI-1 renal; 82.4% in the assay on A498 renal; 15.8% in the assay with CCRF-CEM leukemia; -18.4% (active) in the assay with MOLT-4 leukemia; 9.86% (active) in the assay with RPMI-8226 leukemia; 9.87% (active) in the assay on OVCAR-8 ovarian. The growth in the assay on OVCAR-5 ovarian is 47.8%; with OVCAR-4 ovarian, 31.8%; in the assay with SK-OV-3 ovarian, 16.5%; in the assay with IGROV1 ovarian, 15.1%; in the assay with OVCAR-3 ovarian, 16.2%; with HS 578T breast, 30.7%. For the same compound, in the assay on NCI/ADR-RES ovarian, the growth was -29% (active).
